PABP1 MLLE inh: inhibitors of microRNA-mediated deadenylation, human PABP1 MLLE binding. P11940. AID 588489. inhibition, % at 20 µM. GST-MLLE / FITC-PAM2 fluorescence polarization. hit rate 0.36% among 360,000; in the data active means inhibition above about 35%, passing the limit was not always enough
eIF4E 4G PPI: blocks eIF4E binding to eIF4G; TR-FRET eIF4E-eIF4GI(517-606) binding, 2 h; inhibition, % at 21.7 µM; hit rate 0.37% among 220,000; AID 782;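 active means inhibition above about 30%, limit read from the data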
eIF4H FP inh: inhibitors of RNA binding by human eIF4H. Q15056. eIF4H fluorescence polarization binding assay. hit rate 0.94% among 290,000. inhibition, % at 35 µM;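 further: calls also rest on retests at 20 µM and on dose response follow-up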
PERK inh: blocks human PERK kinase; CHO PERK-DD fusion, SEAP luminescence translation reporter; Q9NZJ5; inhibition, % at 5.6 µM; hit rate 0.17% among 220,000;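 active means inhibition above the mean inhibition of all tested compounds plus 3 SD, set separately per screening campaign, cut at about 2.9% in these data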;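 further: PERK kinase domain activated by AP20187 dimerizer at 100 nM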
Target sequence (Q9NZJ5 whole entry, looked up, the tested form may be a part): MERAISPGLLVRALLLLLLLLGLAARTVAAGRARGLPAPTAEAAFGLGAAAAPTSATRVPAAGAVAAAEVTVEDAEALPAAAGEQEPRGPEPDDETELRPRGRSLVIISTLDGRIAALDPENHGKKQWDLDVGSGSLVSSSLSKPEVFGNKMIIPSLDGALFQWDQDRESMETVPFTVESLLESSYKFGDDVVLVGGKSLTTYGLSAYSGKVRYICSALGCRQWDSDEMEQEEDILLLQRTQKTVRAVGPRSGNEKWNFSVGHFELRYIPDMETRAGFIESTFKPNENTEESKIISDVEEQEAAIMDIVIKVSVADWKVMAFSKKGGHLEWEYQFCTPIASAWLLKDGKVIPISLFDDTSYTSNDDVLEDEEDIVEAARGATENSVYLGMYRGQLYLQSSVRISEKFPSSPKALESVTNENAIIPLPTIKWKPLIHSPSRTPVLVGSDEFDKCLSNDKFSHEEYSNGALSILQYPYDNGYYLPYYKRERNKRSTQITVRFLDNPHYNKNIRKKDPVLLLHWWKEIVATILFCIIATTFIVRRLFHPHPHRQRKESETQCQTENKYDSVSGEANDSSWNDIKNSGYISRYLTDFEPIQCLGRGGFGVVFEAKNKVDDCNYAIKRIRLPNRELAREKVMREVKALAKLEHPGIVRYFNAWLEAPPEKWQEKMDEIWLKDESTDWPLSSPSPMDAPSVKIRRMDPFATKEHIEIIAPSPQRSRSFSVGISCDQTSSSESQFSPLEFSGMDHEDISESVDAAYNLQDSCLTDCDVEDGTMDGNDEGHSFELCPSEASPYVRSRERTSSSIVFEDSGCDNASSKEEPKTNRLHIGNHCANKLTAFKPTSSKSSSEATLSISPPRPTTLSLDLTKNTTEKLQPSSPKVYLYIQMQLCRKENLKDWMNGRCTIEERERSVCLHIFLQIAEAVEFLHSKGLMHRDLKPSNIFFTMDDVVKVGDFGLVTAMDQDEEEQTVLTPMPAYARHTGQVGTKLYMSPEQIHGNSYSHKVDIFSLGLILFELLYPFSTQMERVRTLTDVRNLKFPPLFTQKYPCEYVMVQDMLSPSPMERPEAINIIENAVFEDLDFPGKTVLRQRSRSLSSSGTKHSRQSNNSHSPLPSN
PABP polyA inh: blocks human PABP binding to poly(A) RNA | AID 2014 | fluorescence polarization | P11940 | calls only at 35 µM | hit rate 1% among 290,000;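 further: calls also rest on retests at 20 µM and on dose response follow-up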
Each line names hits and unclear results; the compound was inactive in the other large screens; ! = not active in a repeat; [ ] = another dose, or the depositor's remark. Only some compounds are listed: those with a hit (about 1.6% of all), similar ones and a draw of the others. Unless noted, how the calls were made is not given here.

C#CCSC1=C(C#N)C(c2cccs2)C(C(=O)OCC)=C(C)N1 (centres undefined)	eIF4H FP inh 62.7, PABP polyA inh active
O=C(CCCSc1ccccc1)Nc1nc(-c2ccco2)c(-c2ccco2)s1	eIF4H FP inh 96
CCCCCC(=O)NC(NC(=S)NC1CCS(=O)(=O)C1)C(Cl)(Cl)Cl (centres undefined)	eIF4E 4G PPI 40
Cc1ccc2nc3c(cc(C#N)c(=N)n3Cc3cccnc3)c(=O)n2c1	none (no result: PABP1 MLLE inh)
Cc1ccn2c(NC3CCCC3)c(-c3cccs3)nc2c1	eIF4H FP inh 53, PABP polyA inh active
Cc1sc2ncnc(Nc3ccccc3)c2c1C	none
COc1ccc2c(c1)C1C=CCC1C(c1cc3c(cc1Br)OCO3)N2 (centres undefined)	eIF4H FP inh 70.1
Cc1ccc(/C=c2\sc3nc(-c4ccccc4Br)nn3c2=O)o1	none
NC(=O)N1c2ccccc2CC(=O)c2ccccc21	PABP1 MLLE inh 61, eIF4H FP inh 71!, PABP polyA inh active!
Cc1ccc(C)n1-c1sccc1C(=O)O	PABP1 MLLE inh 45
O=C(NCc1ccco1)c1cc2cc(Br)ccc2o1	none (no result: eIF4E 4G PPI, PERK inh)
Cc1ccc(C23CC4CC(CC(CN)(C4)C2)C3)cc1	eIF4E 4G PPI 86
O=C(CCc1ccccc1)c1nnc(-c2ccccc2)o1	none
COc1ccc(/C=C/C(=O)NCC(=O)N/N=C(/C)c2ccc(Cl)cc2)cc1	none (no result: eIF4E 4G PPI, PERK inh)
CCOC(=O)N1CCN(C(=O)COc2ccc3c(c2)C(=O)CC(C)(C)O3)CC1	eIF4H FP inh inconclusive, PABP polyA inh active
COc1ccc(NC(=O)c2ccco2)cn1	PABP1 MLLE inh 52, eIF4H FP inh inconclusive, PABP polyA inh inconclusive (no result: eIF4E 4G PPI, PERK inh)
O=C(Nc1ccc(S(=O)(=O)Nc2ncccn2)cc1)c1ccc2ncsc2c1	eIF4E 4G PPI 51, PERK inh 2.9
Cc1ccc(-c2nc(SCC(=O)N(C)c3c(N)n(Cc4ccccc4)c(=O)[nH]c3=O)n[nH]2)cc1	eIF4H FP inh 106, PABP polyA inh active (no result: eIF4E 4G PPI, PERK inh)
O=C(NCc1ccccn1)c1ccc(OC2CCN(Cc3cccs3)CC2)cc1	none (no result: eIF4E 4G PPI, PERK inh)
O=C(CCS(=O)(=O)c1ccc(Br)cc1)NCCC1=CCCCC1	eIF4H FP inh 64 (no result: eIF4E 4G PPI, PERK inh)
CC1(OC(=O)C2CCCC2)C(=O)C=C2C=C(c3ccsc3)N(Cc3ccccc3)C=C2C1=O (centres undefined)	none (no result: PERK inh)
CC(=O)Nc1ccc(S(=O)(=O)/N=C2/NC(=O)/C(=C\c3ccco3)S2)cc1	eIF4H FP inh 88, PABP polyA inh active
COC(=O)C1=C(C(=O)OC)C(C(=O)OC)N2C=CC=CC2=C1C(=O)OC (centres undefined)	none (no result: eIF4E 4G PPI, eIF4H FP inh, PERK inh, PABP polyA inh)
COc1ccc(S(=O)(=O)N2CN(Cc3ccco3)c3nc4ccccc4nc32)cc1	eIF4H FP inh inconclusive, PABP polyA inh inconclusive
COc1cc(C(=O)NC2=NCCS2)ccc1OCc1c(C)noc1C	PABP1 MLLE inh 42
Cc1ccccc1-c1cc(C(=O)O)n(CC2CC(c3cccnc3)=NO2)n1 (centres undefined)	none (no result: eIF4E 4G PPI, eIF4H FP inh, PERK inh, PABP polyA inh)
O=C1/C(=C\c2ccco2)SC(=S)N1c1ccccc1	none
COc1ccc(-n2c(-c3ccc(Cl)cc3)c[nH]c2=S)cc1	none (no result: eIF4E 4G PPI, PERK inh)
C#Cc1ccc([C@H]2C=C(C(=O)OCC=C)O[C@@H](OCC)[C@@H]2CCCO)cc1	none
COC(=O)c1ccc(OC(=O)/C=C/c2ccco2)cc1	none (no result: eIF4E 4G PPI, PERK inh)
O=C(COC(=O)c1cncc(Br)c1)NCc1ccccc1	none
CC1CN(C(=O)c2cccc(S(=O)(=O)Nc3ccc(Cl)cc3)c2)CC(C)O1 (centres undefined)	eIF4H FP inh active, PABP polyA inh active
CCCN(CCC)CCCNC(=O)C(NS(=O)(=O)c1ccc2c(c1)CCC(=O)N2)c1ccccc1 (centres undefined)	none
O=C(NC(=S)NC1CCSC1=O)c1cccc([N+](=O)[O-])c1 (centres undefined)	PABP1 MLLE inh 42 (no result: eIF4E 4G PPI, PERK inh)
CN(C1CCCCC1)S(=O)(=O)c1ccc(=S)[nH]c1	PABP1 MLLE inh 58 (no result: eIF4E 4G PPI, eIF4H FP inh, PERK inh, PABP polyA inh)
Cc1ccccc1-n1c(=O)cc(N2CCc3ccccc3C2)[nH]c1=O	eIF4H FP inh 79, PABP polyA inh active
O=C(CSc1ncn(-c2ccccc2)n1)Nc1nc2ccccc2s1	none
O=C(Nc1ccccc1Cl)c1cc(C2CCCCN2S(=O)(=O)c2ccc(F)cc2F)on1 (centres undefined)	none (no result: eIF4E 4G PPI, eIF4H FP inh, PERK inh, PABP polyA inh)
COC(=O)Sc1nnc(-c2ccc(Br)cc2)o1	eIF4E 4G PPI 70 (no result: PABP1 MLLE inh)
O=C1c2ccc3c4c(ccc(c24)C(=O)N1CCCCO)C(=O)N(CCCCO)C3=O	PABP1 MLLE inh 64, eIF4H FP inh inconclusive
CCOC(=O)c1c(-c2ccccc2)csc1NC(=O)C1CCCO1 (centres undefined)	PABP1 MLLE inh 39
COCCn1c(SCC#N)nnc1-c1ccccc1	none
O=C(CSc1nc2nn(-c3ccccc3)c(=O)c-2c2n1CCCCC2)Nc1cccc(F)c1	none (no result: eIF4E 4G PPI, eIF4H FP inh, PERK inh, PABP polyA inh)
O=C(O)Cn1c2ccccc2c2n[nH]c(=S)nc21	PABP1 MLLE inh 43 (no result: eIF4E 4G PPI, PERK inh)
CN(C)Cc1csc(Nc2ccc(C(=O)c3ccccc3)cc2)n1	none (no result: eIF4E 4G PPI, eIF4H FP inh, PERK inh, PABP polyA inh)
CC(=O)c1c(C)[nH]c(=S)c(C#N)c1-c1ccc(Cl)cc1	none
COc1ccc(/C=C2\Sc3ccc(C(=O)N4CCCC4)cc3N(C)C2=O)cc1OC	PABP1 MLLE inh 38 (no result: eIF4E 4G PPI, eIF4H FP inh, PERK inh, PABP polyA inh)
N#CCCCN1C(=O)C(=C(C#N)C#N)c2ccccc21	none
O=C(CSc1nc(Nc2ccccc2)nc(N2CCOCC2)n1)NC1CCCCC1	none (no result: eIF4E 4G PPI, PERK inh)
CC(C)n1c(SCC(=O)Nc2nncs2)nnc1-c1ccco1	eIF4H FP inh 72.4, PABP polyA inh active (no result: PABP1 MLLE inh, eIF4E 4G PPI, PERK inh)
CC(C)CN1C=C2C(=O)C(C)(OC(=O)C3CCCC3)C(=O)C=C2C=C1c1ccsc1 (centres undefined)	PABP polyA inh active (no result: PERK inh)
Cc1cccc(NC(=O)C(NS(=O)(=O)c2ccc3c(c2)CCC(=O)N3)c2ccccc2)n1 (centres undefined)	PABP1 MLLE inh 44
CC(=O)C1=C(c2ccccc2)OC(N)=C(C#N)C1c1ccc(O)cc1 (centres undefined)	eIF4E 4G PPI 51[fluorescence artefact?]
c1csc(Cc2nn3c(-c4n[nH]c5c4CCC5)nnc3s2)c1	PABP polyA inh active
Cc1cc(N2CC(C)OC(C)C2)nc2ccccc12 (centres undefined)	none
CC(C)c1nnc(NC(=O)C2c3ccccc3Oc3ccccc32)s1	none
CN(C)CCCNCCCNC(=O)c1ccccn1	none
COC(=O)/C=C1/S/C(=N/N=C/c2ccco2)NC1=O	none
Cc1n[nH]c(=O)c2c(NC(=O)CSc3ccccc3Cl)oc(C)c12	none (no result: eIF4E 4G PPI, eIF4H FP inh, PERK inh, PABP polyA inh)
Cc1cc(N)ccc1N1CCCC1	eIF4E 4G PPI 45[fluorescence artefact?], eIF4H FP inh inconclusive, PABP polyA inh inconclusive
O=C(CCS(=O)(=O)c1ccccc1Cl)NC1CCCCCC1	none (no result: eIF4E 4G PPI, eIF4H FP inh, PERK inh, PABP polyA inh)
O=C(O)c1ccc(N2C(=O)/C(=C/c3ccc(-c4ccc([N+](=O)[O-])cc4)o3)C=C2c2ccccc2)cc1	eIF4E 4G PPI 76
CCOc1ccc(CCNC(=O)C2CSC3(C)CCC(=O)N23)cc1OCC (centres undefined)	none (no result: eIF4E 4G PPI, PERK inh)
CC1CCCCC1NC(=O)Cn1cnc2sccc2c1=O (centres undefined)	none (no result: eIF4E 4G PPI, eIF4H FP inh, PERK inh, PABP polyA inh)
O=C(Oc1cccc2ccccc12)c1cc(Cl)nc2ccccc12	none
CCOc1cccc(=O)c2c(C)n(C)c(C)c12	eIF4H FP inh 60, PABP polyA inh active

High-throughput results: PubChem, several laboratories
